Bioassay records deposited in PubChem BioAssay by several laboratories.
Compounds with a hit are over-represented: about 3.9% of the library has one in this group of screens.
TWEAK-Fn14 inh: inhibitors of TWEAK-Fn14 signaling, primary screen, luciferase reporter cells, uHTS | TWEAK-stimulated Fn14 reporter cells, luciferase luminescence, 8 h | inhibition, % at 10 µM | 2% of 360,000 active; in the data active means inhibition above about 50%
aSyn UTR inh: MLPCN primary screen, SNCA 5' untranslated region; alpha-synuclein 5'UTR reporter, inhibitor activity; inhibition, % (tested at 7.5 µM); 0.82% of 300,000 active; in the data active means inhibition above about 60%;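 further: H4 neuroglioblastoma cells stably carrying SNCA 5'UTR luciferase fusion; 0% = DMSO wells and 100% = positive control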
C8 TRAIL sens: viability loss with TRAIL in NB7+C8 cells, primary screen, TRAIL sensitizer project, cell-based, ATPlite luminescence; inhibition (viability loss, TRAIL sensitization), % at 10 µM; 1% of 360,000 active;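 active means compounds causing at least 50% loss of cell viability in the single-dose screen, relative to plate controls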
TROY signal inh: inhibitors of TROY-driven NF-kB signaling, primary screen, Q293 LMP1-TROYcd cells, NF-kB luciferase, uHTS | Q293 LMP1-TROYcd NF-kB luciferase reporter, 4 h | inhibition, % at 10 µM | 0.98% of 360,000 active;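 active means compounds whose plate-normalised and pattern-corrected inhibition of the luciferase reporter signal at the single screening dose is 50% or more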
HSP90 inh: HSP90 inhibitors, primary screen, cell lysate, luminescence; Heat shock protein HSP 90 (rabbit reticulocyte lysate; luciferase refolding); Rabbit reticulocyte lysate, luciferase refolding luminescence, 3 h; inhibition, % at 5.6 µM; 0.91% of 290,000 active;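 active means inhibition above the screen-wide mean plus 3 SD, computed separately per campaign, cut at about 16% in these data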;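 further: 0% = DMSO wells and 100% = 60 µM geldanamycin wells; inhibitors lower the luminescence because luciferase stays unfolded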
HIF-2a block: HIF-2a reporter inhibitors, primary screen, luminescence, 786-0 RCC cells; 786-0 RCC cells HIF-2a reporter, luciferase luminescence, overnight; inhibition, % at 18.8 µM; 0.72% of 360,000 active; AID 624352, 2012;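 active means inhibition of the luminescence signal of 40% or more relative to plate controls, in a single-dose primary screen at 18.75 µM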
HSP90 confirm: HSP90 inhibitors, confirmation, cell lysate, luminescence | shares compounds with HSP90 inh | rabbit reticulocyte lysate, luciferase refolding luminescence, 3 h | inhibition, % at 5.9 µM | 64% of 2,300 active | AID 1846, 2009; in the data active means inhibition above about 18%;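 further: 0% = vehicle wells and 100% = reference inhibitor wells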
luciferase ctr: firefly luciferase inhibitors, HSP90 counter-screen, confirmation, artefact control for HSP90 inhibitor project, biochemical, luminescence, triplicate. shares compounds with HSP90 inh. purified native firefly luciferase. 48% of 2,300 active. inhibition, % at 5.9 µM. AID 1847, 2009;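 active means inhibition above the mean inhibition of all tested sample wells plus 3 SD, cut at about 10% in these data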;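 further: 0% = DMSO with luciferase and 100% = wells lacking luciferase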
Target sequence (P08659 whole entry, looked up): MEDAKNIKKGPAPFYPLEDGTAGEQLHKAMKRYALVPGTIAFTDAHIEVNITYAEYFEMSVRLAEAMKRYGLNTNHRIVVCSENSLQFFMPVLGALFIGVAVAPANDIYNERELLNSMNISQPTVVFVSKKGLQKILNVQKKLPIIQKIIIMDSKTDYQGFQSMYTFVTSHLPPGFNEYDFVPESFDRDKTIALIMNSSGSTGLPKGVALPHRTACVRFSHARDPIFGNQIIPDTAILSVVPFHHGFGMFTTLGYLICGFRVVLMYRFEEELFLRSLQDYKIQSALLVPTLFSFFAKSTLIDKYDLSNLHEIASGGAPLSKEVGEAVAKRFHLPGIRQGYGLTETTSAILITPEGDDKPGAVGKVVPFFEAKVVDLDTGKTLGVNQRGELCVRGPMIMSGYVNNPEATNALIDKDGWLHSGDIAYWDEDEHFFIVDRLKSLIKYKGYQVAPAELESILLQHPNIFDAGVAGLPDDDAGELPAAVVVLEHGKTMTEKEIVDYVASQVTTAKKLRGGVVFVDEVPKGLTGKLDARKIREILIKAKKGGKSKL
* = called active by the depositor; u = inconclusive; x = no result given.

SMILES | TWEAK-Fn14 inh | aSyn UTR inh | C8 TRAIL sens | TROY signal inh | HSP90 inh | HIF-2a block | HSP90 confirm | luciferase ctr
CCCCCCN1CCN(C2CN(Cc3cn(Cc4cccc(C(F)(F)F)c4)nn3)S(=O)(=O)C2)CC1 (stereo not drawn) | 13 | x | 2 | 30 | x | 2 | x | x
COc1cc2oc(=O)ccc2cc1-c1c(OC)ccc2ccc(=O)oc12 | 0 | x | 26 | -2 | x | 2 | x | x
CCOC(=O)C(C)CC(C)C(=O)N1CCOCCOCCN(C(=O)C(C)CC(C)C(=O)OCC)CCOCC1 (stereo not drawn) | -3 | 13 | -5 | -18 | -1 | 16 | x | x
CCOc1cc(/C=N/Nc2ccc(C(=O)O)cc2)ccc1OC(=O)c1ccccc1C | 35 | -91 | -11 | 20 | 12 | -143 | x | x
CCNc1ccc(C(=O)O)cc1N | 16 | -42 | -1 | -6 | 55* | 7 | 2 | -6
Cc1cc(C(=O)CSc2nnc(N)s2)c(C)n1Cc1cccs1 | 29 | 69* | 69* | -49 | 28* | 2 | 65* | 59*
CCOC(=O)C1CCN(C(=O)COc2ccc(Br)cc2Br)CC1 | -7 | 18 | 1 | -6 | 0 | 14 | x | x
COc1ccc(-n2cc(CN(C)C3CCOCC3)c(-c3cccc(F)c3)n2)cc1 | 0 | -27 | -11 | -14 | -1 | -11 | x | x
CCC[C@@H](CN[C@@H](CNC)[C@H](C)CC)NCC1CCC(C(C)(C)C)CC1 (stereo partly drawn) | -47 | 40 | 35 | 1 | -1 | -3 | x | x
C=CCc1ccc(OCCn2cccc2C=O)c(OC)c1 | -10 | -140 | 3 | -19 | 23* | -59 | 35* | -18
CC(C)S(=O)(=O)C1=NSC2=NC(=O)/C(=C\c3ccc(-c4cccc(C(=O)O)c4)o3)C(=N)N21 | -10 | x | -2 | -33 | 27* | 11 | -1 | -11
[O-]/[N+](=C\c1ccncc1)c1ccc(Br)cc1 | -15 | -225 | 12 | -35 | 31* | -189 | 97* | -10
CCN(CC(=O)Nc1ccc(NC(C)=O)cc1)C(=O)/C=C/c1ccc(C)o1 | 16 | x | 1 | -10 | x | 13 | x | x
CCn1nnc2cc(C(=O)NCCc3ccccc3F)ccc21 | 82* | 63* | 14 | 31 | 43* | 5 | 59* | 39*
Cc1cccc(C)c1NC(=O)C(c1ccnc2ccccc12)N1CCN(C)CC1 (stereo not drawn) | x | x | 7 | x | x | -12 | x | x
CCc1nc2c(OCc3ccc(C(F)(F)F)cc3)cccn2c1N(C)C(=O)c1ccc(C)cc1 | -14 | x | 5 | 3 | x | -2 | x | x
COc1ccc(/C(N)=N/OC(=O)c2ccco2)cc1 | 64* | u | 48 | 56* | 41* | -79 | 60* | 43*
COc1ccc(N(C(C)C(=O)Nc2ccc(S(=O)(=O)N3CCCCC3)cc2)S(C)(=O)=O)cc1 (stereo not drawn) | 0 | 14 | 14 | 12 | 18* | 8 | -6 | -13
COc1ccc(-c2noc(C3CCCN(C(=O)c4ccccc4)C3)n2)cc1 (stereo not drawn) | -12 | -76 | -1 | -31 | -5 | -164 | x | x
COC(=O)c1ccc(/C=C2/SC(=S)N(CCCC(=O)Nc3ccccn3)C2=O)cc1 | 9 | -31 | -1 | 28 | 3 | 40 | x | x
Cc1ccc(S(=O)(=O)NCc2ccncc2)cc1C | 26 | -3 | 29 | -2 | 30* | 15 | -1 | -4
CCOC(=O)N1CCN(C(=O)CN(c2ccc(Oc3ccccc3)cc2)S(C)(=O)=O)CC1 | 4 | 5 | 7 | 5 | -2 | 8 | x | x
CCN(CC)C(=O)C1CCCN(C(=O)c2ccc3nc(-c4cccc(OC)c4)oc3c2)C1 (stereo not drawn) | -6 | x | 3 | -42 | x | -139 | x | x
CCn1c(C)nc2cc(N)ccc21 | 32 | 4 | 25 | 36 | 34* | -9 | 8 | -2
O=C(O)c1cc(N=Nc2c(O)ccc3ccccc23)cc(C(=O)O)c1 | -3 | x | 1 | -12 | -2 | 17 | x | x
SMILES | TWEAK-Fn14 inh | aSyn UTR inh | C8 TRAIL sens | TROY signal inh | HSP90 inh | HIF-2a block | HSP90 confirm | luciferase ctr
CC(=O)COC(=O)c1ccc2noc(-c3ccccc3)c2c1 | 1 | -78 | 8 | -63 | 20* | -170 | 5 | -12
C=CCOc1ccc(C2NC(=S)NC3=C2CCc2ccccc23)cc1 (stereo not drawn) | 23 | 8 | -20 | 2 | 20* | -18 | 42* | 52*
CC(=N\NC(=O)c1ccccc1)/C(=N/O)C(=O)Nc1ccccc1 | -7 | 15 | 4 | -7 | 73* | 15 | -1 | -5
CCCCC(CC)Cn1c(N)c(C#N)c2nc3ccccc3nc21 (stereo not drawn) | 39 | 19 | -5 | 12 | -3 | 2 | x | x
CC(C)CN(CCCNC(=O)CN1C(=O)COc2ccc(S(=O)(=O)N3CCCC3)cc21)CC(C)C | -1 | 8 | 6 | -28 | 22* | 10 | -4 | -5
CSc1nnc(NC(=O)c2ccc3c(c2)OCO3)s1 | 92* | 81* | 74* | 71* | 54* | -13 | 82* | 72*
COC(=O)CC1=C(C)C(=O)CC2C(C)(C)CCCC12C (stereo not drawn) | -11 | 24 | 6 | 9 | 19* | 4 | 1 | -7
CCOC(=O)c1ccc(-c2ccc3c(=O)c4ccccc4n(C)c3c2)cc1F | -25 | -25 | 2 | -25 | 0 | -30 | x | x
O=C(C1=C[C@@H](c2coc3ccccc3c2=O)C[C@@H](OCCCCO)O1)N1CCN(Cc2ccccc2)CC1 | 12 | 7 | -4 | -10 | 11 | 19 | x | x
COc1cccc(NC(=O)c2cc3ccccc3o/c2=N\O)c1 | 78* | -39 | 55* | 23 | 48* | -58 | 66* | 63*
O=C(Nc1cccnc1)c1ccc(COc2ccccc2Br)o1 | 21 | 27 | 3 | 14 | 1 | -94 | x | x
N#Cc1ccccc1S(=O)(=O)N1CCN(Cc2cc3c(cc2Br)OCCO3)CC1 | -7 | x | 12 | 10 | x | 9 | x | x
O=C(N[C@@H]1CC[C@@H](CCNS(=O)(=O)c2ccc(Cl)cc2)O[C@@H]1CO)c1cccnc1 | x | x | -5 | x | x | 5 | x | x
COc1ccc(-c2noc(C3CCCN(C(=O)Nc4ccccc4F)C3)n2)cc1 (stereo not drawn) | 12 | -114 | -6 | 37 | 27* | -87 | -3 | -11
CC(C)Sc1nc(SCC(=O)NCc2ccco2)c2c3c(sc2n1)COC(C)(C)C3 | 79* | -9 | 11 | 79* | 21* | -88 | 36* | 1
CCNC(=S)N=Nc1c(O)n(Cc2ccc(Cl)cc2)c2ccccc12 | 14 | -25 | 15 | -4 | -3 | 17 | x | x
